Experimental findings from PubChem BioAssay (EPA / NIEHS) are described below.

Each structure is given as a SMILES string. Calls of active or inactive are those of the source. The calls were made as follows: active = hit-call score of the fitted dose curve at least 0.9, where 1 is the maximum; inactive = score below 0.9.

Read-out in this assay: catalase (CAT), CAT (gene 847)
Briefly: LTEA_HepaRG_CAT: Life Technologies and Expression Analysis (LTEA) Assay for catalase (CAT) using HepaRG (AID 2283452).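 As to AC50: TaqMan qRT-PCR signal normalized to ACTB GAPDH and POLR2A housekeeping genes.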 To be noted: mRNA level, 48 h; actives raise or lower the signal. The protocol:
LTEA_HepaRG is a cell based, multiplexed-readout assay that uses HepaRG, a human liver cell line, with measurements taken at 48 hours after chemical dosing on a 96-well plate.LTEA_HepaRG_CAT is one of 102 assay component(s) measured in the LTEA HepaRG cell culture assay. It is a marker of Oxidative Stress.Data from the assay component LTEA_HepaRG_CAT was analyzed into 1 endpoint. This assay endpoint, LTEA_HepaRG_CAT, was analyzed with bidirectional fitting relative to DMSO as the negative control and baseline of activity. Using a type of inducible reporter, measures of mRNA induction for gain or loss-of-signal activity can be used to understand regulation of transcription factor activity. To generalize the intended target to other relatable targets, this assay endpoint is annotated to the catalase intended target family, where the subfamily is oxidative stress.
A total of 1060 chemcials from the ToxCast library were tested in eight-point concentration-response experiments. Cell culture and cytotoxicity assays were conducted at Thermo Fisher Scientific's Custom Services facility (Madison, WI). A single lot of human HepaRG cells (Thermo Fisher Scientific, Frederick, MD) was used for the cell culture experiments. 96-well format collagen type I coated plates of human HepaRG cells were prepared using established methods. Briefly, cryopreserved HepaRG cells were thawed, plated at a density of approximately 100,000 cells/well in HepaRG Thaw, Plate, and General Purpose media (HPRG770, Thermo Fisher Scientific), and incubated for 48 hours. 0.5% DMSO was selected as vehicle control to balance the requisite need of DMSO in HepaRG cultures to maintain differentiation (for example, baseline metabolism, proportions of hepatocytes vs. cholangiocytes), while enabling further hepatic receptor pathway activation (for example, PXR and CAR) in response to chemical exposure. 48 hours after plating, the culture medium was replaced with HepaRG Serum-Free Incudtion Media. Cells were exposed to each test chemical in duplicate and maintained in CO2 incubators for another 48 hours. Chemical plates were thawed to room temperature and 200x concentrations of treatment groups were prepared. 8-point conentration-reponse curves were made with the highest exposure at 100 uM, followed by half-log dilutions, all in 0.5% DMSO. Each test plate contained variouse controls, induction positive controls (1mM phenobarbital), cytotoxicity positive controls ([…] aflatoxin B1), vehicle controls (0.5% DMSO), and total lysis controls (0.5% DMSO). Cell morphology images were taken using an Essen IncuCyte FLR automated microscope, with six 96-well plates imaged in about 24 minutes. Images were captured and exported and JPEG files. Spent culture media was transfered to black-well plates for the LDH assay, and remaining media was sorted at -80 C for later use. Cells were treated with RLT buffer and frozen until shipped for gene expression analysis. Total RNA was isolated from the cell suspension in 75 uL of Buffer RLT (Qiagen, Germantown, MD 20874) by Quintiles/Expression Analysis (Durham, NC) using a custom isolation procedure. Total RNA from each plate well was transferred to a preamplification plate. Fluidigm's 96.96 Dynamic ArrayTM (Fluidigm, Amsterdam, the Netherlands) technology was used for gene expression analyses by quantitative reverse transcription polymerase chain reaction (qRT-PCR, performed by Quintiles/Expression Analysis, Durham, NC)89. Standard TaqManTM Assays (Applied Biosystems/ThermoFisher Scientific, Foster City, CA) were used to assess the expression of 93 genes selected based on their selectivity and sensitivity to important hepatic receptors known to be modulated by environmental chemicals; importance in human hepatocyte functionality; and hepatotoxicity. […]
Regarding `CCOC(=O)CC(O)(CC(=O)OCC)C(=O)OCC`, the molecule was classed as inactive. One may read the AC50 as the midpoint of the concentration-response curve, whichever way the signal moves. `Cc1cc(CCN2CCN(c3nsc4ccccc34)CC2)cc2c1NC(=O)CC2(C)C`: the AC50 is 73.4 µM (active). For the molecule `CCCCCCCCCCCCN1CCCC1=O`, the call was inactive. Consider `CC(O)CO` (stereo not given), for which the molecule was classed as inactive. Turning to `Nc1cccc2c(N)cccc12`, the outcome was inactive. Turning to `CCN(CC)CCNc1ccc(CNC=O)c2sc3ccc(OC)cc3c(=O)c12`, the AC50 was 17.5 µM (active). Still for that read-out and setting: as for `CCCCCCCCCCCCc1ccccc1S(=O)(=O)O`, the figure is 88.9 µM (active). Regarding `CCC(=C(c1ccc(O)cc1)c1ccc(OCCN(C)C)cc1)c1ccccc1`, the molecule was classed as inactive. The same measure, in the same setting: next, `CC(C)(C)c1cc(C(C)(C)C)c(O)c(C(C)(C)C)c1`: “inactive”. `CC(C)(C)c1cccc(C(C)(C)C)c1O`: the molecule was called inactive. On the same count and under the same terms, next, `OCCC(F)(F)C(F)(F)C(F)(F)C(F)(F)C(F)(F)C(F)(F)F`: “inactive”. With `CCc1ccc(CCOc2ccc(CC3SC(=O)NC3=O)cc2)nc1` (stereo not given), the AC50 is 83.4 µM (active). Turning to `CCCCCCCC(=O)O`, the molecule was classed as inactive. In the case of `CC(C)CCCCCCOC(=O)CCCCC(=O)OCCCCCCC(C)C`, the call was inactive. On the same count and under the same terms, as for `CCCCCCCCOC(=O)CCCCCCCCC(=O)OCCCCCCCC`, the entry is “inactive”; as for `O=[N+]([O-])c1ccc(O)cc1`, “inactive”. Same read-out and setting: as for `COCC(C)OCC(C)O` (stereo not given), the entry is “inactive”; as for `C=C(C)C(=O)OCCC(F)(F)C(F)(F)C(F)(F)C(F)(F)C(F)(F)C(F)(F)F`, “inactive”.

Turning to `O=C(O)Cc1cc(I)c(Oc2cc(I)c(O)c(I)c2)c(I)c1`, the AC50 is 45.4 µM (active).

With `CCCOC(=O)c1ccc(O)cc1`, the call was inactive.

On to `CCCCOCCO`, for which the result was inactive.

On to `CC1=C(/C=C/C(C)=C/C=C/C(C)=C/C(=O)O)C(C)(C)CCC1`, for which the AC50 was 9.37 µM (active). On to `CC[C@H](C)[C@@H](C(=O)O)n1sc2ccccc2c1=O`, for which the outcome was inactive. On to `Cc1oc(-c2ccccc2)nc1CCOc1ccc(C[C@H](Nc2ccccc2C(=O)c2ccccc2)C(=O)O)cc1`, for which the AC50 was 29.4 µM (active). In the case of `OC1CCC(C2CCCCC2)CC1` (stereo not given), the result was inactive. The same measure, in the same setting: as for `CC(C)(C)CC(C)(C)c1ccc(O)c(-n2nc3ccccc3n2)c1`, the entry is “inactive”. Still for that read-out and setting: next, `CCC(C)(C)C1CCC(O)CC1` (stereo not given): “inactive”; `Cc1cc(C)c(O)c(C)c1`: “inactive”; `C[C@@H]1C[C@H]2[C@@H]3CCC4=CC(=O)C=C[C@]4(C)[C@@]3(F)[C@@H](O)C[C@]2(C)[C@@]1(O)C(=O)COP(=O)(O)O`: “inactive”. With `CC#C[C@]1(O)CC[C@H]2[C@@H]3CCC4=CC(=O)CCC4=C3[C@@H](c3ccc(N(C)C)cc3)C[C@@]21C`, the AC50 is 34.2 µM (active). Turning to `CCCCC(CC)COC(=O)CCCCC(=O)OCC(CC)CCCC` (stereo not given), the call was inactive. Turning to `O=C(OCCOCCOC(=O)c1ccccc1)c1ccccc1`, the molecule was classed as inactive. With `OCCC(F)(F)C(F)(F)C(F)(F)C(F)(F)C(F)(F)C(F)(F)C(F)(F)C(F)(F)F`, the molecule was classed as inactive. For `c1ccc2cc3c(ccc4ccccc43)cc2c1`, the AC50 was 15.4 µM (active).

Regarding `CCc1nn(C2CCCCC2)c2cc(C3(C#N)CCC(C(=O)O)CC3)ccc12` (stereo not given), the AC50 is 77.2 µM (active). Regarding `ClC1=C(Cl)C(Cl)(Cl)C(Cl)=C1Cl`, the result was inactive.

As to `OC1CCCCC1`, the outcome was inactive. For `CC(=O)NC1(c2cccc(F)c2)CCN(CC[C@@]2(c3ccc(Cl)c(Cl)c3)CN(c3ccccc3)C(=O)CO2)CC1`, the outcome was inactive.

On to `N#C[C@@H]1CC(F)(F)CN1C(=O)CNC1CC2CCC(C1)N2c1ncccn1` (stereo not given in full), for which the outcome was inactive. Still for that read-out and setting: next, `CN(C)C=O`: “inactive”.
